Screening results: PubChem BioAssay, National Center for Advancing Translational Sciences (NCATS)
Rows were chosen to be rich in hits. Some 4.7% of all compounds tested hit in one or more screens of this group.
TRHR PAM: TRH receptor (human) allosteric enhancement. enhancement, % at 2 µM. AID 493056. 0.66% of 360,000 active. TRHR cells, fluo-8 calcium fluorescence, EC20 TRH enhancement; in the data active = enhancement above about 30%; also: 0% is about no effect
Target sequence (P34981 whole entry, looked up): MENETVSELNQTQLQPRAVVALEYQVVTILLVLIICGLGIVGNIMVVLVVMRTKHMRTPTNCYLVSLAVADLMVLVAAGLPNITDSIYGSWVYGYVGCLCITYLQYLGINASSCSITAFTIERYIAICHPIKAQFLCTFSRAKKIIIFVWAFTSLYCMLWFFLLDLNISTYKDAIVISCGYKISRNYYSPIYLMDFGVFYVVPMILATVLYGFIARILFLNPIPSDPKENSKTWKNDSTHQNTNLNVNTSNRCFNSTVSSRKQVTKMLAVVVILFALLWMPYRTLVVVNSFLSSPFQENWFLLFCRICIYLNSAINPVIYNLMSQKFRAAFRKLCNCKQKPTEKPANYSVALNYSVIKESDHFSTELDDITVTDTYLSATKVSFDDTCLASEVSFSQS
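TRHR-expressing cells loaded with fluo-8 calcium dye were read kinetically (ex 480/em 530) during compound addition, then stimulated with an EC20 of TRH (10 nM final). Enhancement of the Gq-mediated intracellular calcium response was scored.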
D1 antagonist: antagonists of human D1 dopamine receptor; P21728; HEK293 TREx D1 cells, calcium flux, dopamine EC80; stronger effect = lower value; activity change, negative = inhibition, % at 10 µM; 3.2% of 360,000 active; in the data active = activity change below about -30%; also: % is scaled to controls: 0 for no effect and ±100 for the full control effect
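Inducible Hek293 Trex D1 cells (tetracycline, overnight, 30 C). Calcium dye 30–90 min RT. Antagonist mode: EC80 dopamine added after 180 s compound read.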
D1 agonist: activates the human D1 dopamine receptor; P21728; HEK293 T-REx D1 cells, calcium flux, agonist mode; activation, % at 2 µM; 1% of 360,000 active; also: 0% is about no effect
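Agonism was scored from calcium flux recorded over 180 s (1 read/s) after pintool compound addition, following a 10-cycle baseline. Cells were inducible force-coupled HEK293 TREx D1, plated overnight at 30 C and loaded with no-wash calcium dye.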
TRHR agonist: TRH receptor (human) agonism; TRHR cells, calcium flux fluo-8, FDSS agonist mode; activation, % at 2 µM; 0.18% of 360,000 active; AID 493084; also: 0% is about no effect
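TRHR-expressing cells, plated overnight in medium with 10% serum, were loaded with fluo-8 calcium dye at room temperature. After a 10 s baseline, library compound was pin-added and calcium release was recorded kinetically (ex 480/em 530) as agonist response.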
D1 PAM: human D1 dopamine receptor positive modulation; AID 504651; HEK293 TREx D1 cells, calcium flux, dopamine EC20 potentiation; potentiation, % at 10 µM; 0.036% of 360,000 active; in the data active = potentiation above about 30%; also: 0% is about no effect
An asterisk follows results filed as active; ! = a repeat was not active. Rule as the data show it, unless noted: active = activation above about 30%; inactive = the rest.

For COc1ccccc1CN1C[C@@H]2C[C@@H](c3cccc(C)n3)N3CCC[C@@]23C1=O the results were TRHR PAM 17, D1 antagonist -6, D1 agonist 2, TRHR agonist -1 and D1 PAM -3.
CCc1cccc2c(-c3ccccc3)nc(SCC(=O)Nc3ccc(OC)cc3)nc12 was read as TRHR PAM 6, D1 antagonist 5, D1 agonist 2, TRHR agonist -2 and D1 PAM 1.
CCc1nnc2c(Nc3cc(OC)c(Cl)cc3OC)nc3ccccc3n12 was read as TRHR PAM 6, D1 antagonist -8, D1 agonist 1, TRHR agonist 0 and D1 PAM -1.
For N#CC(C#N)=C1C=C2C=C(N3CCCCC3)CCC2CC1 (stereo not given) the results were TRHR PAM -21, D1 antagonist -29, D1 agonist 671*, TRHR agonist 249* and D1 PAM -7.
COc1ccc(S(=O)(=O)NCc2cccn2Cc2cccc(C)c2)cc1OC was read as TRHR PAM -4, D1 antagonist 2, D1 agonist 0, TRHR agonist -1 and D1 PAM 0.
CCc1ccc(NC(=O)C2CCN(C(=O)N3CC(CC)Oc4ccccc43)CC2)cc1 (stereo not given) was read as TRHR PAM 4, D1 antagonist -4, D1 agonist -1, TRHR agonist 0 and D1 PAM 0.
Screening O=C1c2cccc3cc([N+](=O)[O-])cc(c23)C(=O)N1CCN1CCCC1 returned TRHR PAM -4, D1 antagonist 7, D1 agonist 1, TRHR agonist 0 and D1 PAM 10.
Cc1ccc2oc(C(=O)N(C)Cc3ccc(C)o3)c(C)c2c1 was read as TRHR PAM -3, D1 antagonist 2, D1 agonist 1, TRHR agonist 0 and D1 PAM -6.
Screening COc1cccc(OCCNCc2ccccc2)c1 returned TRHR PAM 2, D1 antagonist -18, D1 agonist 4, TRHR agonist 0 and D1 PAM 34*.
For COc1ccc(CN2C3CCC2CC(NC(=O)c2cccc(F)c2)C3)cc1 (stereo not given) the results were TRHR PAM -10, D1 antagonist -26, D1 agonist 8, TRHR agonist 0 and D1 PAM -11.
`COC(=O)N/N=C/C1=CCC2CC1C2(C)C` (stereo not given) gave TRHR PAM 4, D1 antagonist 2, D1 agonist 1, TRHR agonist 1 and D1 PAM -4.
For COc1ccc(CCNCc2ccc(OCc3ccc(Cl)nc3)c(OC)c2)cc1OC the results were TRHR PAM 0, D1 antagonist -8, D1 agonist 59*, TRHR agonist 4 and D1 PAM -7.
For Cc1ccc(CNC(=O)C2CCN(S(=O)(=O)c3c(C)noc3/C=C/c3ccco3)CC2)cc1 the results were TRHR PAM 5, D1 antagonist -48*, D1 agonist 9, TRHR agonist 0 and D1 PAM -10.
For Cc1cccc(CSc2nc3c(c(-c4cccs4)c2C#N)CN(C)CC3)c1 the results were TRHR PAM -5, D1 antagonist -38*, D1 agonist 10, TRHR agonist 2 and D1 PAM 1.
CCC1(c2ccc(OC)cc2)NC(=O)N(CC(=O)c2ccc3c(c2)OCCO3)C1=O (stereo not given) was read as TRHR PAM 7, D1 antagonist 35, D1 agonist 32*, TRHR agonist 3 and D1 PAM -2.
`COc1ccc(N2CCN(C(=O)c3cc4c(s3)CCCCC4)CC2)cc1` gave TRHR PAM 4, D1 antagonist -57*, D1 agonist 1, TRHR agonist 0 and D1 PAM -11.
`CC(C)(C)NC(=O)C(c1c[nH]c2ccccc12)N(C(=O)Cn1nnc(-c2ccc(Cl)cc2)n1)c1ccccc1F` (stereo not given) gave TRHR PAM -3, D1 antagonist -7, D1 agonist 5, TRHR agonist 0 and D1 PAM 50*.
Screening CCOC(=O)c1ccc(NC(=O)c2ccc(OC(C)C)c(OC)c2)cc1 returned TRHR PAM -4, D1 antagonist -32*, D1 agonist 0, TRHR agonist -1 and D1 PAM -13.
`COCC(=O)N1c2nc(-c3ccco3)nn2C2(CCCCC2)[C@@H]2CCCC[C@@H]21` gave TRHR PAM 0, D1 antagonist 0, D1 agonist -1, TRHR agonist -1 and D1 PAM 0.
Screening COc1ccc(CC(=O)Nc2c(C(=O)N3CCN(c4ccccc4)CC3)oc3ccccc23)cc1OC returned TRHR PAM -3, D1 antagonist -31*!, D1 agonist -1, TRHR agonist 0 and D1 PAM -4.
For O=C(CNS(=O)(=O)c1ccccc1)NCC(=O)OCc1ccc(Br)cc1 the results were TRHR PAM -3, D1 antagonist -2, D1 agonist 2, TRHR agonist 0 and D1 PAM 5.
COc1ccc(NC(=O)N2CCN(c3cc(-c4noc(C)n4)ccc3C)CC2)c(OC)c1 was read as TRHR PAM -6, D1 antagonist -14, D1 agonist 2, TRHR agonist -1 and D1 PAM -3.
O=C(COc1ccccc1Cl)N(Cc1cccc(F)c1)C1CCS(=O)(=O)C1 (stereo not given) was read as TRHR PAM -1, D1 antagonist -8, D1 agonist -1, TRHR agonist 0 and D1 PAM 1.
Screening CCCC[C@]12Cc3cc(C#N)ccc3C(O1)c1c(c3cc(F)ccc3oc1=O)O2 returned TRHR PAM -9, D1 antagonist -17, D1 agonist 0, TRHR agonist -1 and D1 PAM 3.
O=C(/C=C/c1cccc([N+](=O)[O-])c1)Nc1ccc(NC(=O)c2cccs2)cc1 was read as TRHR PAM -22, D1 antagonist -78*, D1 agonist -1, TRHR agonist 2 and D1 PAM -24.
For Cc1nnc2sc(SCc3ccccc3)nn2c1=O the results were TRHR PAM 34*, D1 antagonist 7, D1 agonist -1, TRHR agonist 0 and D1 PAM -7.
For CCN(CC)S(=O)(=O)c1ccc2[nH]cc(C(=O)NCCN3CCCCCC3)c(=O)c2c1 the results were TRHR PAM 19, D1 antagonist 10, D1 agonist 3, TRHR agonist -1 and D1 PAM -5.
`CCc1ccc(N=C2NC(=O)/C(=C/c3cc(OC)c(O)c(OC)c3)S2)cc1` gave TRHR PAM 8, D1 antagonist 1, D1 agonist 21, TRHR agonist 19 and D1 PAM -2.
Nc1c(C(=O)c2ccccc2)sc2snc(SCC(=O)c3ccccc3)c12 was read as TRHR PAM 6, D1 antagonist 7, D1 agonist 108*, TRHR agonist 27 and D1 PAM 4.
Cc1cc(C(C)(C)C)cc(S(=O)(=O)Nc2cccc(C(=O)O)c2)c1C was read as TRHR PAM -2, D1 antagonist -18, D1 agonist 1, TRHR agonist 0 and D1 PAM -8.
